Source: PubChem
Pol beta inh: qHTS Assay for Inhibitors of DNA Polymerase Beta. Pol beta primer extension/strand displacement, fluorescence kinetic. Potency, µM (doses to about 114 µM), for inactives: top-dose activity change, negative = inhibition, actives largely listed as inhibitors. AID 485314, 2010. P06746. actives 1.3% (n = 340,000); further: on the % scale 0 is the no-effect control and ±100 the full control effect
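Enzyme-only controls used 10 nM Pol beta; buffer lacking enzyme served as negative control. Compound preincubated 15 min, then 50 nM substrate added; 0 and 10 min reads at room temperature.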
WRN helicase inh: qHTS for Inhibitors of WRN Helicase | AID 651768, 2012 | WRN helicase unwinding, fluorescent forked duplex, kinetic | actives 0.46% (n = 360,000) | Potency, µM (top dose mostly 114 µM), for inactives: at the top dose activity change, negative = inhibition, hits mostly inhibitors; further: on the % scale 0 is the no-effect control and ±100 the full control effect; nearly all actives have a fitted effect of over 55% in size
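Enzyme (20 nM final) and test compound sit together 15 min at room temperature before substrate addition. Substrate is a single-forked duplex oligonucleotide (100 nM) labelled with fluorophore and quencher, with 2 mM ATP; helicase unwinding raises red fluorescence, read kinetically.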
POLI inh: qHTS for Inhibitors of Polymerase Iota; actives 1% (n = 390,000); Potency, µM (highest dose often 115 µM), inactives show at the top dose activity, negative = inhibition, actives largely listed as inhibitors; Pol iota fluorescent replication assay, 10 min; DNA polymerase iota (Homo sapiens), Q9UNA4
Target sequence (Q9UNA4 whole entry, looked up): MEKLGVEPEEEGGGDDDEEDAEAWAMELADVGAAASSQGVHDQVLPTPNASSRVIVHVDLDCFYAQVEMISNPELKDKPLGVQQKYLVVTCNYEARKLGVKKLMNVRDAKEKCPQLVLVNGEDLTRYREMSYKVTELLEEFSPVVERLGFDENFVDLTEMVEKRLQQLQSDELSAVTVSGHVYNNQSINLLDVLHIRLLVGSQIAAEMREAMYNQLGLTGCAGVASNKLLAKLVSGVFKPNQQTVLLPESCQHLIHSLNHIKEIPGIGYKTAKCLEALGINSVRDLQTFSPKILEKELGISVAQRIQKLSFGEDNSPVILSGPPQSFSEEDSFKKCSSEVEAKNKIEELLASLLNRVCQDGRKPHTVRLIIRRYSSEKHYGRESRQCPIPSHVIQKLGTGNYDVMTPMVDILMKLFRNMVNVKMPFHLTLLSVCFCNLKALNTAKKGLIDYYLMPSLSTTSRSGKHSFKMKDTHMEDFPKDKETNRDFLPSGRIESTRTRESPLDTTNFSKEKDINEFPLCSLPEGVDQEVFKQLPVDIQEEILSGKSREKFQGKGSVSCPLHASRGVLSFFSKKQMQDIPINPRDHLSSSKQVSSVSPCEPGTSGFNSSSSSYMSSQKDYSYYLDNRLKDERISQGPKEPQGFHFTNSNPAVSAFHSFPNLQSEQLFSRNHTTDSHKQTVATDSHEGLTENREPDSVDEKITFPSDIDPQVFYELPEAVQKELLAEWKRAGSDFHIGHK
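Fluorescent replication assay read twice, at 0 min and 10 min after adding 50 nM (final) substrate. Enzyme (10 nM) and compounds were first incubated 15 min at room temperature; enzyme-free buffer wells were negative controls.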
FEN1 inh: qHTS Assay for the Inhibitors of Human Flap endonuclease 1 (FEN1); P39748; Recombinant FEN1 flap cleavage, fluorescence, 15 min; Potency, µM (titrated, usually from 114 µM), for the others: top-dose activity change, negative = inhibition, hits mostly inhibitors; actives 0.35% (n = 390,000); AID 588795, 2011; further: on the % scale 0 is the no-effect control and ±100 the full control effect; nearly all actives have a fitted effect of over 65% in size
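Nuclease activity of 10 nM FEN1 was measured after 15 min of room-temperature exposure to titrated compounds, by adding 50 nM flap substrate and reading plates at 0 and 15 min.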
Pol kappa inh-1: qHTS for Inhibitors of Polymerase Kappa; Potency, µM (highest dose often 107 µM), inactives show top-dose activity, negative = inhibition, most hits filed as inhibitors; actives 0.53% (n = 400,000); purified Pol kappa, fluorescent DNA synthesis assay, 10 min; DNA polymerase kappa (Homo sapiens), Q9UBT6; further: on the % scale 0 is the no-effect control and ±100 the full control effect
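Kinetic fluorescence screen: compound preincubated 15 min RT with 10 nM enzyme; 50 nM substrate (final) initiates; reads at 0/10 min.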
Pol eta inh-1: qHTS for Inhibitors of Polymerase Eta | DNA polymerase eta (Homo sapiens), Q9Y253 | recombinant Pol eta, fluorescent DNA replication assay | Potency, µM (highest dose often 114 µM), for inactives: top-dose activity change, negative = inhibition, hits mostly inhibitors | actives 1.2% (n = 390,000); further: on the % scale 0 is the no-effect control and ±100 the full control effect
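Pol eta (10 nM) was preincubated with compounds for 15 min at room temperature, after which fluorescent replication substrate (50 nM final) was added to start the reaction. Fluorescence was read kinetically at 0 and 10 min.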
POLI cherry-pick: qHTS for Inhibitors of Polymerase Iota: Confirmatory Assay for Cherry-picked Compounds; shares compounds with Pol kappa inh-1; Pol iota primer extension, TAMRA/BHQ fluorescence; Potency, µM, most hits filed as inhibitors; actives 77% (n = 1,500)
Pol kappa inh-2: qHTS for Inhibitors of Polymerase Kappa: Confirmatory Assay for Cherry-picked Compounds | actives 76% (n = 920) | Potency, µM, actives largely listed as inhibitors | purified Pol-kappa, fluorescent strand-displacement substrate | shares compounds with Pol eta inh-1
Pol eta inh-2: qHTS for Inhibitors of Polymerase Eta: Confirmatory Assay for Cherry-picked Compounds; shares compounds with Pol eta inh-1; Pol eta primer extension, TAMRA/BHQ fluorescence, 10 min; Potency, µM, actives largely listed as inhibitors; actives 64% (n = 2,600); AID 720502, 2013
* marks the source's active call; other numbers are inactive results; ? = inconclusive; / = no result shown; [ ] = remark or other dose. In the library only some 2.4% were active in any assay of this set; here they are far more common. The call rests on the fitted dose curve; in most records, active means well fitted curve in the direction sought with a large enough effect; inconclusive means small, poorly fitted or top-dose-only effect, or another doubt; inactive means no such curve, though single readings can be large; an effect the other way counts as inactive or inconclusive. Potency means the concentration at half of the fitted maximal effect.

SMILES | Pol beta inh | WRN helicase inh | POLI inh | FEN1 inh | Pol kappa inh-1 | Pol eta inh-1 | POLI cherry-pick | Pol eta inh-2 | others
CCc1nn2c(=O)cc(COc3ccc(/C=C4\C(=N)N5N=C(C)SC5=NC4=O)cc3)nc2s1 | 35µM* | ? | ? | ? | 79µM* | 7.1µM* | 34* | 48* | Pol kappa inh-2=19*
Cc1cc(=O)n2nc(-c3ccccc3)sc2n1 | ? | -6% | 16% | 1% | -2% | 8% | / | /
CCOC(=O)c1c(C)[nH]c(N=Nc2ccccc2Cl)c1C | -4% | -8% | 39% | -32% | 2% | -9% | / | /
Cc1cc(C=C2C(=O)c3ccccc3C2=O)c(C)n1C | 1% | -17% | 42% | -8% | -12% | -8% | / | /
CCOC(=O)C(O)(CC(=O)Nc1ccc(Cl)cc1Cl)C(F)(F)F (centres undefined) | -21% | -5% | 25% | -16% | -6% | -11% | / | /
CCCCn1c(NS(=O)(=O)c2ccccc2)c(S(=O)(=O)c2ccc(C)cc2)c2nc3ccccc3nc21 | 1% | ? | 7.9µM* | -19% | -11% | 45µM* | ? | ?
COc1ccc(/C(O)=C2/C(=O)C(=O)N(Cc3cccnc3)C2c2ccccn2)cc1 (centres undefined) | 3% | -13% | -8% | -1% | -5% | -12% | / | /
O=C(CSc1nccc(=O)[nH]1)N1N=C2/C(=C/c3ccco3)CCCC2C1c1ccco1 (centres undefined) | 28µM* | ? | 45µM* | -2% | ? | 25µM* | 38* | 30*
O=C(O)c1ccc(/C=N/NC(=O)c2cc(-c3ccc4c5c(cccc35)CC4)n[nH]2)cc1 | 28µM* | ? | ? | ? | ? | 25µM* | 60* | 38* | Pol kappa inh-2=12*
O=C(COC(=O)c1ccc(Br)o1)Nc1ncc([N+](=O)[O-])s1 | / | ? | 22µM* | ? | 79µM* | 3.2µM* | ? | 19* | Pol kappa inh-2=11*
Cc1ccc(/C=C2/NC(=O)N(Cc3ccc(Br)cc3)C2=O)o1 | 2% | ? | 12% | -5% | -8% | -2% | / | /
Cn1c(SCC(=O)Nc2nncs2)nnc1C1CC1 | 6.3µM* | ? | ? | -24% | ? | 22µM* | 38* | 30*
COc1ccc(C2Nc3ccccc3-c3nnc(SC)nc3O2)cc1C (centres undefined) | 32% | / | 7% | -11% | 7% | -3% | / | /
O=C(NNC(=O)c1cc(-c2ccncc2)nc2ccccc12)c1ccccc1O | / | -19% | ? | -2% | -18% | -9% | 38* | /
COc1ccc(/C=C/C(=O)OCC(=O)NCc2ccco2)cc1OC | 40µM* | -9%[11.6 µM] | 22µM* | -2% | ? | 50µM* | ? | ?
O=C(COC(=O)c1ccccc1O)Nc1ncc(Cl)cc1Cl | 6% | ? | 40µM* | ? | 35µM* | 18µM* | ? | 27*
O=C(CCN1C(=O)/C(=C/c2ccc3c(c2)OCO3)SC1=S)Nc1ccc(C(=O)O)cc1 | ? | -12%[11.6 µM] | ? | ? | -23% | ? | 75* | /
O=C(O)C1Oc2ccccc2C1c1ccccc1 (centres undefined) | / | 0% | 13% | -13% | -2% | -6% | / | /
CCOC(=O)/C(C(N)=NCC(C)C)=C(/O)c1ccccc1 | 12% | -5% | -3% | -2% | -20% | -1% | / | /
O=C(O)c1cccc(N/N=C/c2ccc(OC(F)(F)F)cc2)c1 | -16% | -6% | ? | 15% | -1% | -7% | / | /
C=CCOc1c(Cl)cc(CNc2ccc(C)c(Cl)c2)cc1OC | 21% | / | / | / | / | / | / | /
CN(C)c1ccc(/C=C2\C=Cc3ccccc32)c(F)c1 | / | / | ? | -13% | -11% | / | / | /
O=c1c(O)c(-c2ccc(O)cc2)oc2cc(O)ccc12 | / | / | / | / | -11%[19.4 µM] | / | / | /
O=C1c2cc([N+](=O)[O-])cc3cc([N+](=O)[O-])cc(c23)C(=O)N1c1ccccn1 | ? | ? | ? | ? | ? | 16µM* | 67* | 30* | Pol kappa inh-2=21*
O=c1c2ccccc2cnn1Cc1n[nH]c(=S)n1-c1ccc(Cl)cc1Cl | 1% | / | / | / | / | / | / | /
CCCSC1=N/C(=C\C=C\c2ccco2)C(=O)S1 | 5.6µM* | ? | 10µM* | 50µM* | 22µM* | 7.1µM* | ? | 60*
